Data from PubChem BioAssay (NCI).
About 79,000 compounds went through this panel and 15% of them were active in at least one assay; those are over-represented in the sample as a whole. Activity calls are given as the source filed them. Rule as the data show it: active = growth inhibition above about 70%; inactive = the rest.

How the values were obtained:
[1] = NCI Yeast Anticancer Drug Screen. Data for the rad50 strain (AID 155);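 also: 0% = growth of vehicle-only cultures of the same strain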; conditions: S. cerevisiae rad50 strain growth inhibition; at 50.0 µM; active compounds read high
Procedure, shortened: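 A DNA repair-deficient yeast mutant serves as the test organism; compound-induced growth inhibition is calculated against vehicle-treated cells.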

[2] = NCI Yeast Anticancer Drug Screen. Data for the mec2-1 strain (AID 157); conditions: S. cerevisiae mec2-1 strain, at 50.0 µM, active compounds read high
Procedure, shortened: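 Vehicle-treated cultures served as reference for growth inhibition of compound-exposed mec2-1 yeast.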

[3] = NCI Yeast Anticancer Drug Screen. Data for the sgs1 mgt1 strain (AID 161);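 also: 0% = growth of cultures given vehicle only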; conditions: S. cerevisiae sgs1 mgt1 strain, at 50.0 µM, active compounds read high
Procedure, shortened: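 Genetically altered yeast, compound exposure, growth inhibition relative to vehicle.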

[4] = NCI Yeast Anticancer Drug Screen. Data for the cln2 rad14 strain (AID 165);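 also: 0% = growth equal to vehicle treated cultures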; conditions: S. cerevisiae cln2 rad14 strain, at 50.0 µM, active compounds read high
Procedure, shortened: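 Each compound was tested on cln2 rad14 yeast. Inhibition of growth was calculated against vehicle-exposed controls.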

[5] = NCI Yeast Anticancer Drug Screen. Data for the bub3 strain (AID 167); conditions: S. cerevisiae bub3 mutant strain, at 50.0 µM, active compounds read high
Procedure, shortened: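 Inhibition values come from growth of compound-treated mutant yeast normalised to vehicle-treated controls.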

[6] = NCI Yeast Anticancer Drug Screen. Data for the mlh1 rad18 strain (AID 175); conditions: S. cerevisiae mlh1 rad18 strain growth inhibition; at 50.0 µM; active compounds read high
Procedure, shortened: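 Vehicle-treated cultures served as the reference for growth inhibition in a yeast strain carrying DNA damage repair alterations exposed to each compound.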

Measured: growth inhibition

CCC1OC2(C)CC(C#N)(C#N)C1(C#N)C(=N)O2 (stereo not drawn)
inactive: [1] 0.6% | [2] -3.9% | [3] -46.4% | [4] -8.2% | [5] -31.4% | [6] -10.7%

N#Cc1nc(C(F)(F)F)oc1N
inactive: [1] -2.6% | [2] -1% | [3] -0.95% | [4] -7.85% | [5] -3.3% | [6] -42.4%

N#CC1(C#N)N[C@@H](c2ccsc2)[C@H]2C(=O)N(c3ccccc3)C(=O)[C@H]21
inactive: [1] 5.6% | [2] -8.2% | [3] 3.75% | [4] 8.5% | [5] -6.95% | [6] -4.05%

Cc1ccc2c(/C=C/c3ccc(N(C)C)cc3)ccc(C(C)C)cc1-2
inactive: [1] -5.4% | [2] -41.3% | [3] 19.1% | [4] 1.75% | [5] -22.2% | [6] -53.2%

COc1ccc(C2c3cc4c(c(OC)c3CC3OCC(=O)C32)OCO4)cc1OC (stereo not drawn)
inactive: [1] 4.25% | [2] -15.7% | [3] 22.6% | [4] 13.1% | [5] 1.45% | [6] -4.3%

CC(=O)C1=C(C)N2C(=NC3=C(CCc4ccccc43)C2c2ccc(Cl)cc2)S1 (stereo not drawn)
inactive: [1] 25.9% | [2] -14.6% | [3] 6.85% | [4] 6.25% | [5] -6.9% | [6] 1.5%

N#Cc1c(N)oc(-c2cccc([N+](=O)[O-])c2)c1C#N
inactive: [1] 24.6% | [2] 28.9% | [3] -19.9% | [4] 10.8% | [5] -6.3% | [6] -16.9%

C=CC(COC(=O)C(C)(C)OC(C)=O)c1ccc(OC(=O)C(C)C)c(OC)c1 (stereo not drawn)
inactive: [1] -12.3% | [2] -2.75% | [3] 20.4% | [4] -12.3% | [5] -9% | [6] -76.1%

O=C(CCc1ccc(O)c(O)c1)c1ccc(O)c(O)c1O
inactive: [1] 2.05% | [2] -19.9% | [3] 9.1% | [4] 2.6% | [5] -17.1% | [6] -33.9%

O=C=NC(c1ccccc1)(c1ccccc1)c1ccccc1
inactive: [1] -4.25% | [2] -18.1% | [3] 1.65% | [4] 11.5% | [5] -5.5% | [6] 13.2%

COc1ccc(CC2C(=O)NC(=O)NC2=O)cc1OCc1ccccc1
inactive: [1] 14.7% | [2] -1.75% | [3] -14.1% | [4] -10% | [5] -17.4% | [6] -44.6%

COc1c(O)ccc(C2=Cc3ccc(O)cc3OC2)c1OC
inactive: [6] -25.6%
active: [1] 80.2% | [2] 91.5% | [3] 88.2% | [4] 88.3% | [5] 88.7%

CC1(C)C2CCC1(CS(=O)(=O)O)C(=O)C2 (stereo not drawn)
inactive: [1] -14% | [2] -6.6% | [3] -12.4% | [4] -58.4% | [5] -4.65% | [6] -1.2%

C/C=C1\NC(=O)[C@H]2CSSCCC=C[C@H](CC(=O)N[C@H](C(C)C)C(=O)N2)OC(=O)[C@H](C(C)C)NC1=O
inactive: [1] 26.1% | [2] 35.4% | [3] 26.1% | [4] 51.6% | [5] 58.4% | [6] 33.5%

CC1(C)S[C@H](CN)N[C@H]1C(=O)OC(c1ccccc1)c1ccccc1
inactive: [1] -4.3% | [2] -13.4% | [3] 5.25% | [4] -1% | [5] -11.2% | [6] -31.9%

CC(=O)C1=C(C)N2C(=NC3=C(CCc4ccccc43)C2c2cccc(Br)c2)S1 (stereo not drawn)
inactive: [1] 12.4% | [2] -27.4% | [3] -19.4% | [4] 3.2% | [5] -7.5% | [6] -20.5%

COC(=O)c1cc(C#N)[nH]c1-c1ccsc1
inactive: [1] -27.4% | [2] -8% | [3] -10.8% | [4] 6.4% | [5] -3.4% | [6] 6.9%

COc1cc([C@H]2OC[C@H]3[C@@H]2CO[C@@H]3c2cc(OC)c3c(c2)OCO3)cc(OC)c1OC
inactive: [1] 17.1% | [2] -2.25% | [3] 1.25% | [4] 21.7% | [5] 39% | [6] -80.7%
